Drawing on ChEMBL document CHEMBL4513216, “Probing the Open Global Health Chemical Diversity Library for Multistage-Active Starting Points for Next-Generation Antimalarials” (ACS Infect Dis, 2020), this text covers INHIBITION for 28 compounds.

Hit rate of the full screen: of about 69,000 compounds, about 8,600 (12%) showed an effect of 50% or more. The full list was thinned out, with strong results kept by preference.

For the assay, the system named is Plasmodium berghei. The experiment in a line: Screen against P. berghei liver stage (PbLuc), transformed with Luciferase, at 10uM. The following applies: tested at 10 uM. It is filed as functional, HepG2.
Regarding `CCn1c(NCc2ccccc2)nc2c(C)nn(C)c2c1=O`, the INHIBITION was 33.3%. Next, `CN1C(=O)C(C)(C)COc2cc(NS(=O)(=O)c3ccccc3F)ccc21`: 22.3%; `CC(C)[C@H]1CN(CCCO)C[C@@H]1NC(=O)CCC(F)(F)F`: 20.2%; `Cc1ccc(C(=O)Nc2nc(C)no2)cc1`: 23.7%. Next, `CC(C)C1CCN(C(=O)NCC(=O)N(C)CC(F)(F)F)CC1`: 34.2%; `CCc1nc(C2CCCN2C(=O)c2cc[nH]n2)no1` (stereo not drawn): 58.5%. As for `O=C1NCC(C(=O)Nc2ncc(Cc3ccccc3F)s2)N1` (stereo not drawn), the INHIBITION was found to be -17.4%. Regarding `CCOC(=O)N1CCc2ccccc2C12CCNCC2`, the INHIBITION was 50.4%. Next, `O=C([C@H]1C[C@H]2OCC[C@H]2N(CC2CCOCC2)C1)N1CCCCO1`: 50.9%; `CN1CC(=O)N(c2ccsc2)CC12CCN(C(=O)c1cccn1C)C2` (stereo not drawn): 19.4%. The figure for `CC(CNS(C)(=O)=O)Oc1cccc(Cl)c1` (stereo not drawn) is 23.8%; for `Cc1nc(C2CCCN2CC(=O)Nc2c(C)n[nH]c2C)no1` (stereo not drawn) it is 27.8%; for `CC(=O)NC1CCN(C(=O)Nc2cccc(C(F)(F)F)c2)CC1` it is 27.9%. As to `O=c1c2c[nH]c(N3CCCC3)nc-2cn1CCc1ccc(Cl)cc1`, the INHIBITION stood at 15.1%. The figure for `Cc1ccc(CN2CC[C@H](c3nnc(-c4ccco4)o3)C2)cc1` is -33%; for `CCc1cnc(CN(C(C)=O)C2CCN(CC3(O)CCCCC3)C2)o1` (stereo not drawn) it is 5.9%. As for `CNC(=O)Cc1ccc(NC(=O)NCC(C)c2ncc(C)s2)cc1` (stereo not drawn), the INHIBITION stood at 14.8%.

In the case of `COc1ccc(N2CCN(C(=O)C(C)n3cc(Br)cn3)CC2)cc1` (stereo not drawn), the INHIBITION came out at 30%. The figure for `CC(=O)N1CCc2ncc(CNC(=O)C3CCC3)n2CC1` is 15.4%; for `CN1CCC2(CC1)CN(C(=O)c1ccncc1)Cc1ccccc12` it is 57.9%; for `CCCS(=O)(=O)N1C[C@@H]2CN(Cc3ccoc3)CCO[C@@H]2C1` it is -58.9%. With `COc1cccc(F)c1C(C)NC(=O)NCc1cnc(C)s1` (stereo not drawn), the INHIBITION was -8.66%.

As for `O=S(=O)(NCc1ccccc1)N(Cc1ccccn1)CC1CCCO1` (stereo not drawn), the INHIBITION is -1.91%. Next, `CC(=O)N1N=C(c2ccncc2)OC1C(=O)N(C)CCc1ccccc1` (stereo not drawn): 0.618%. The figure for `CC(C)n1cc(CN2CCCN(C(=O)C3(C)CCOCC3)CC2)cn1` is 54.5%. Next, `COc1cc(C(=O)N(Cc2ccco2)C2CC2)cc2c1OCCO2`: -2.37%.

`COCCNC(=O)c1cc(OC)ccc1Br`: the INHIBITION is recorded as -85%. Next, `COCCC(=O)N1Cc2ccccc2OC2(CCOCC2)C1`: 26.05%.
